# The supplement of paper PMC4840960
# Where a name gives a salt, the structure may show the parent alone.
# Columns and labels:
# [1] = tested on: E18 rat cortical neuron-glia co-culture; experiment: fiber score / MBP score (myelination specific beyond OL differentiation) (ratio); higher = more myelination-specific MBP alignment; details: treatment time: 8 days (DIV5-DIV13)
# Summary of the method: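 Reported values are fiber score (continuous MBP fiber length per Olig2+ nucleus) divided by MBP score (thresholded MBP area × intensity per Olig2+ nucleus). They come from primary E18 rat cortical co-cultures treated with library compounds at 1 or 5 µM in myelination medium from DIV5 to DIV13, then fixed in 4 % paraformaldehyde, immunostained for MBP and Olig2 with DAPI, and analysed over four 10X fields per well in duplicate wells.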
# [2] = tested on: E18 rat cortical neuron-glia co-culture; experiment: myelination (MBP fiber length per Olig2+ nucleus), % of 1 µM DAPT response (DMSO = 0) (% of DAPT); higher = more myelination, active = 50 or more; details: treatment time: 8 days (DIV5-DIV13)
# Summary of the method: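 Rat cortical co-cultures from E18 tissue were dissociated with papain and plated at 20,000 cells/well on 96-well plates coated with poly-d-lysine/laminin. From DIV5 to DIV13, library compounds were added at 1 or 5 µM in myelination medium. After fixation in 4 % paraformaldehyde, cultures were immunostained for MBP and Olig2 and counterstained with DAPI, and four 10X fields were analysed in each of duplicate wells. The myelination value is the length of continuous straight MBP fibers per Olig2+ nucleus, normalised so that 0.1 % DMSO is 0 and a 1 µM positive control is 100.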
SMILES,fiber score / MBP score ([1]; 1 µM),fiber score / MBP score ([1]; 5 µM),myelination ([2]; 1 µM),myelination ([2]; 5 µM)
C[C@]12CC[C@@H]3c4ccc(OS(=O)(=O)O)cc4CC[C@H]3[C@@H]1CCC2=O [Estrone sulfate],1.04,1.16,3.23 (inactive),5.79 (inactive)
CCN(Cc1ccncc1)C(=O)C(CO)c1ccccc1 (stereo unspecified) [Tropicamide],0.511,0.747,-22.3 (inactive),-16.2 (inactive)
CC(C)n1c(/C=C/C(O)CC(O)CC(=O)O)c(-c2ccc(F)cc2)c2ccccc21 (stereo unspecified) [Fluvastatin],0.312,0.319,-15.7 (inactive),-13.7 (inactive)
CCC(C)n1ncn(-c2ccc(N3CCN(c4ccc(OCC5COC(Cn6cncn6)(c6ccc(Cl)cc6Cl)O5)cc4)CC3)cc2)c1=O (stereo unspecified) [Itraconazole],1.21,0.918,8.72 (inactive),-72.2 (inactive)
CC1(C)S[C@@H]2[C@H](NC(=O)COc3ccccc3)C(=O)N2[C@H]1C(=O)O [Penicillin V],0.881,0.734,-3.1 (inactive),-3.83 (inactive)
NS(=O)(=O)c1cc2c(cc1Cl)N=CNS2(=O)=O [Chlorothiazide],1.05,0.841,3.67 (inactive),6.93 (inactive)
C=C[C@H]1CN2CC[C@H]1C[C@H]2[C@H](O)c1ccnc2ccc(OC)cc12 [Quinine],0.921,0.644,-1.48 (inactive),-11.3 (inactive)
CN(C)c1nc(N(C)C)nc(N(C)C)n1 [Altretamine],0.923,0.901,-3.29 (inactive),-4.16 (inactive)
Cc1[nH]cnc1CN1CCc2c(c3ccccc3n2C)C1=O [Alosetron],0.768,0.974,-18.2 (inactive),-2.39 (inactive)
NCc1ccc(S(N)(=O)=O)cc1 [Mafenide],1.07,0.912,6.37 (inactive),3.49 (inactive)
O=C(O)COCCN1CCN(C(c2ccccc2)c2ccc(Cl)cc2)CC1 (stereo unspecified) [Virlix],0.867,0.681,-2.52 (inactive),-8.81 (inactive)
CC(Cc1ccccc1)(NC(=O)CN)c1ccccc1 (stereo unspecified) [Remacemide],0.793,0.749,-12.4 (inactive),-7.33 (inactive)
Nc1nnc(-c2cccc(Cl)c2Cl)c(N)n1 [Lamotrigine],0.703,0.746,-23.5 (inactive),-15.5 (inactive)
O=C1CCC(N2C(=O)c3ccccc3C2=O)C(=O)N1 (stereo unspecified) [Thalidomide],1.07,1.14,1.07 (inactive),4.71 (inactive)
C[C@]12CCC(=O)C=C1CC[C@@H]1[C@@H]2C(=O)C[C@@]2(C)[C@H]1CC[C@]2(O)C(=O)CO [Cortisone],0.752,0.764,-12.4 (inactive),-10.5 (inactive)
O=C(O)CCCc1ccccc1 [4-Phenylbutyric acid],1.07,0.747,10.1 (inactive),-8.79 (inactive)
CNS(=O)(=O)Cc1ccc2[nH]cc(CCN(C)C)c2c1 [Sumatriptan],0.873,0.861,-5.51 (inactive),-5.9 (inactive)
C[C@H]1O[C@H](O[C@H]2[C@H](O)[C@@H](O)[C@@H](O[C@H]3[C@H](O)[C@@H](O)C(O)O[C@@H]3CO)O[C@@H]2CO)[C@H](O)[C@@H](O)[C@@H]1N[C@H]1C=C(CO)[C@@H](O)[C@H](O)[C@H]1O (stereo partly specified) [Acarbose],0.856,0.99,-11.8 (inactive),-6.72 (inactive)
CCN1CCCC1CNC(=O)c1cc(S(=O)(=O)CC)ccc1OC (stereo unspecified) [Sultopride],0.758,0.461,-20.9 (inactive),-59.3 (inactive)
"O=c1[nH]cnc2c1ncn2[C@H]1CC[C@@H](CO)O1 [2',3'-Dideoxyinosine]",1.07,0.869,-2.19 (inactive),-10.5 (inactive)
COc1nc(C)nc(Cl)c1NC1=NCCN1 [Moxonidine],0.758,0.82,-10.8 (inactive),-21.6 (inactive)
CC(C)NCC(O)COc1cccc2[nH]ccc12 (stereo unspecified) [Pindolol],1.07,0.955,-3.4 (inactive),-3.46 (inactive)
C#C[C@]1(OC(C)=O)CC[C@H]2[C@@H]3CCC4=CC(=O)CC[C@@H]4[C@H]3CC[C@@]21C [Norethisterone acetate],0.907,0.989,-8.44 (inactive),-6.86 (inactive)
CCCNCC(O)COc1ccccc1C(=O)CCc1ccccc1 (stereo unspecified) [Propafenone],0.873,0.376,-1.52 (inactive),-22.4 (inactive)
